# FEN1 inh: inhibitors of human flap endonuclease 1; Recombinant FEN1 flap cleavage, fluorescence, 15 min; Potency, µM (titrated, usually from 114 µM), without a hit: at the top dose activity change, negative = inhibition, actives largely listed as inhibitors; actives 0.35% (n = 390,000); AID 588795; further: potency means the concentration at half of the fitted maximal effect; nearly all actives have a fitted effect of over 65% in size
#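 Compounds are tested as a concentration series against 10 nM FEN1; after a 15 min room-temperature preincubation, 50 nM substrate starts cleavage, with plate reads at 0 and 15 min. Normalized responses are fitted by a Hill equation.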
# Tb PGK inh: blocks T. brucei phosphoglycerate kinase. P07378. PGK/GAPDH coupled, Kinase-Glo luminescence, 60 min. Potency, µM (titrated, usually from 57.5 µM), for the others: top-dose activity change, negative = inhibition, most hits filed as inhibitors. actives 0.043% (n = 380,000). AID 602233; further: potency means the concentration at half of the fitted maximal effect; nearly all actives have a fitted effect of over 60% in size
#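 Recombinant glycosomal PGK reaction used 1,3-bisphosphoglycerate generated in-well by GAPDH (100nM final) in 100mM TEA pH 7.6, 5mM MgCl2, 0.01% Tween-20. After 60 minutes at room temperature, ATP was read by Kinase-Glo Plus luminescence end-point.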
# TDP1 block: blocks human tyrosyl-DNA phosphodiesterase 1; recombinant TDP1, AlphaScreen DNA substrate cleavage; Potency, µM (series often up to 130 µM), for the others: at the highest dose activity change, negative = inhibition, hits mostly inhibitors; actives 0.28% (n = 350,000); further: potency means the concentration at half of the fitted maximal effect; nearly all actives have a fitted effect of over 40% in size
# Target sequence (Q9NUW8 whole entry, looked up): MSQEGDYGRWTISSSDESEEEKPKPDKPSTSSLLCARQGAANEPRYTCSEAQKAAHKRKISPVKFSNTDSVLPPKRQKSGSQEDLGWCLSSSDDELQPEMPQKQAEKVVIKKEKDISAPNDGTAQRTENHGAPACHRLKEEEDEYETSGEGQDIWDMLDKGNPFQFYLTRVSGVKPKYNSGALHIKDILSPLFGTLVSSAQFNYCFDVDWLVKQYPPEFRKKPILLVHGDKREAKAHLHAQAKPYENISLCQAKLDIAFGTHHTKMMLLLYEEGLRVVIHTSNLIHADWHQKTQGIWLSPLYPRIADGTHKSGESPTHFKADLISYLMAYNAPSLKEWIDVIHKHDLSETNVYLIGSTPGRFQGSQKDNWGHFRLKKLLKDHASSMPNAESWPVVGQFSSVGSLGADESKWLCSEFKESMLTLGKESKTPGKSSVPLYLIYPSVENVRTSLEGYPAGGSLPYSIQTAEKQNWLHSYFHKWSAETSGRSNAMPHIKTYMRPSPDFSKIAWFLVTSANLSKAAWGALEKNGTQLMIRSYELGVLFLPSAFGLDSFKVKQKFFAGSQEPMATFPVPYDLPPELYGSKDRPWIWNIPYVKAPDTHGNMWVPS
#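 Enzyme-compound mixtures sat 15 min at room temperature, followed by a 5 min reaction with 15 nM final substrate and 10 min with AlphaScreen beads. Recombinant human Tdp1 was used at 1 nM final.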
# PI5P4K alpha inh: inhibitors of human PI5P4K alpha; max response, %; PI5P4Kalpha enzyme, ADP-Glo luminescence, 60 min; active compounds read low; actives 1.2% (n = 330,000); active means max response of -50% or lower; inconclusive means between -30% and -50%; inactive means -30% or higher; further: value at the top dose of about 77 µM
#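 PI5P4Kalpha ADP-Glo assay; 5 microM ATP final; 60 min RT reaction; HEPES pH 7.4/EGTA/CHAPS, 5% DMSO; controls lacking substrate or enzyme; luminescent end-point.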
# WRN helicase inh: WRN helicase (human) inhibition | Q14191 | WRN helicase unwinding, fluorescent forked duplex, kinetic | Potency, µM (highest dose often 114 µM), for inactives: at the top dose activity change, negative = inhibition, usual class: inhibitors | actives 0.46% (n = 360,000) | AID 651768; further: potency means the concentration at half of the fitted maximal effect; nearly all actives have a fitted effect of over 55% in size
#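 Primary qHTS, 1536-well format. 20 nM WRN + compound, 15 min RT; start with 100 nM forked fluorophore/quencher duplex, 2 mM ATP (final); kinetic read ex 525/em 598 nm.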
# Tb PFK inh: blocks T. brucei phosphofructokinase | actives 0.17% (n = 330,000) | Potency, µM (titrated, usually from 57.5 µM), without a hit: at the highest dose activity, negative = inhibition, usual class: inhibitors | T. brucei PFK, ADP-Glo luminescence | AID 485367;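 further: potency means the concentration at half of the fitted maximal effect; 0% = uninhibited 1x PFK enzyme wells and -100% = no-enzyme wells; nearly all actives have a fitted effect of over 60% in size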
#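 Activity is normalized to no-enzyme wells (full inhibition) and 1.25 nM enzyme wells (no inhibition). Reaction: 0.5 mM F6P, 0.1 mM ATP, 45 min RT, ADP-Glo luminescence; concentration-response curves fitted and classed by quality.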
# Starred values were filed as active, the others as inactive; i = inactive; ? = inconclusive; · = no result shown; [ ] = another dose, or the depositor's remark. Hits are enriched below; roughly 1.5% of the tested compounds scored in any of these assays. Unless noted, the call rests on the fitted dose curve; in most records, active means well fitted curve in the direction sought with a large enough effect; inconclusive means small, poorly fitted or top-dose-only effect, or another doubt; inactive means no such curve, though single readings can be large; an effect the other way counts as inactive or inconclusive. Unless noted, on the % scale 0 is the no-effect control and ±100 the full control effect.
SMILES,FEN1 inh,Tb PGK inh,TDP1 block,PI5P4K alpha inh,WRN helicase inh,Tb PFK inh
Fc1ccc(N=c2ssnc2Cl)c(F)c1,?,i,-6%,-62*,32µM*,?
O=S1(=O)CCOCCCN1Cc1cccc(Cl)c1,2%,·,·,·,·,·
CCC(=O)NC[C@H](Cc1ccc(OCCc2nc(-c3ccccc3)oc2C)cc1)N/C(C)=C\C(=O)c1ccc(C(F)(F)F)cc1,·,·,9%,·,·,·
O=C(Cn1sc2ccccc2c1=O)Nc1ccccc1,·,-1%,·,-82*,10%,·
CCOc1cc(/C=C2\SC(=S)N(NS(=O)(=O)c3ccc(C)cc3)C2=O)ccc1O,-34%,-7%,·,-59*,50µM*,·
Fc1ccc(-c2csc(/C=C/c3ccc4c(c3)OCO4)n2)cc1,-1%,i,-3%,6,6%,-2%
O=C(CCCCn1cnc2c(=S)nc[nH]c21)Nc1ccc(C(=O)O)c(O)c1,3%,4%,·,-68*,?,·
O=C1/C(=C/c2cccc(O)c2)SC(=S)N1CC1CCCO1 (centres undefined),-1%,-6%,7%,3,0%,-6%
CC(C)Oc1ccc(C(=O)N/N=C/c2ccc(-c3ccc(S(=O)(=O)Nc4ncccn4)cc3)o2)cc1,79µM*,-14%,·,?,50µM*,4%
Cc1c(C#N)c(NC(=O)COC(=O)c2cc(Cl)c3c(c2)OCCCO3)n(Cc2ccco2)c1C,4%,·,·,·,·,·
O=C(O)c1cccc(-n2cccc2C=C2C(=O)c3ccccc3C2=O)c1,50µM*,-10%,·,-11,?,11%
CN(C)c1ccc(Cc2cc3c(O)ccc(O)c3cc(Cc3ccc(N(C)C)cc3)c2=O)cc1,40µM*,-30%,·,-84*,13µM*,·
CCOc1ccc(S(=O)(=O)NCc2ccccn2)cc1NC(=O)c1ccccc1F,-11%,2%,3%,-6,-8%,-1%
O=C(O)COc1ccccc1C(Nc1cccnc1)c1cc(Cl)c2cccnc2c1O (centres undefined),?,-3%,-3%,-64*,?,?
O=C(Nc1ccc2ccccc2c1)c1nc(S(=O)(=O)Cc2ccccc2F)ncc1Cl,-19%,·,·,·,·,·
COc1ccc(/C=C/c2nc3ccccc3n2C)cc1,-15%,?,5%,-62*,-3%,?
Cc1cc(N(C)C)cc(C)c1/C=C/c1ccnc2ccccc12,-13%,·,·,·,·,·
CCCCOc1ccc(CC(=O)N(C)OC)cc1,0%,·,·,·,·,·
O=C(COC(=O)c1cc(S(=O)(=O)N2CCOCC2)ccc1Cl)NCc1ccccc1,-5%,-8%,0%,-1,-25%,5%
Cc1cc(/C=C2/C(=N)N3C(=NC2=O)SN=C3S(C)(=O)=O)c(C)n1-c1ccc(F)cc1,3%,·,7%,-64*,-11%,1%
Nc1cccc2[nH]c(C(F)(F)F)nc12,56µM*,-5%,·,?,-97%,?
Oc1ccc(/C=N/n2c(-c3ccccc3)n[nH]c2=S)cc1Br,15%,-8%,8%,-53*,4%,-9%
O=C(N/N=C1/CC2CCC1C2)c1cc2ccccc2cc1O (centres undefined),-6%,i,5%,-56*,-9%,-4%
NC(=NCc1ccc(Cl)cc1Cl)NC(=O)c1nc(Cl)c(N)nc1N,·,·,16%,·,·,·
O=C1NC(=S)/C(=C\c2ccc(-c3ccccc3Cl)o2)S1,?,-24%,6%,-69*,50µM*,-1%
SMILES,FEN1 inh,Tb PGK inh,TDP1 block,PI5P4K alpha inh,WRN helicase inh,Tb PFK inh
O=C(O)C1=C(C(=O)O)C2C=CC1C2,-2%,11µM*,·,-9,-2%[11.6 µM],·
O=C(O)c1ccc2c(c1)C(=O)N(Cc1ccc3c(c1)OCO3)C2=O,-7%,2%,-8%,1,-3%,5%
CCOc1ccc(-n2c(C)cc(/C=C3/C(=N)N4C(=NC3=O)SN=C4S(C)(=O)=O)c2C)cc1,0%,·,6%,-64*,-13%,1%
C=CCOc1ccc(/C=C2\SC(=S)N(NS(=O)(=O)c3ccccc3)C2=O)cc1,5%,-16%,·,-56*,-5%[11.6 µM],4%
CCOc1ccc(/C=N/Nc2ccc(Cl)nn2)c(O)c1,-4%,i,-1%,-3,-2%[57.1 µM],-4%
Cc1nc(NC(=O)c2ccccc2)sc1-c1csc(Nc2ccc(C(=O)O)cc2)n1,35µM*,?,3%,?,-9%[11.6 µM],-3%
Cn1cccc1CC(=O)N/N=C/C=C/c1ccco1,-13%,-8%,5%,-55*,?,?
O=C(Nc1cc(S(=O)(=O)N2CCOCC2)ccc1N1CCCCC1)c1ccccc1,-10%,7%,3%,-7,2%,5%
N[C@@H](CSCCCO)C(=O)O,·,·,4%,·,·,·
CCN(CC)CCCNC(=O)c1cc2c(-c3ccc(Cl)cc3)nn(C)c2s1,45µM*,-3%,-3%,1,93%,3%
